# Key:
# Assay in all cases: DAPPL (digital affinity profiling via proximity ligation, sequencing); 10 mM Tris-HCl pH 7.5, 50 mM NaCl, 1 mM DTT, 4% glycerol, room temperature, 30 min; GST-TFs on glutathione beads, 16-mer random dsDNA library, 0.1% formaldehyde crosslink after washing; high values mean tight binding
# FEV = biological target: T1, FEV (Homo sapiens, UniProt Q99581 1-238); details: protein: recombinant; tags: N-terminal GST; dsDNA, one strand shown
# T1 sequence: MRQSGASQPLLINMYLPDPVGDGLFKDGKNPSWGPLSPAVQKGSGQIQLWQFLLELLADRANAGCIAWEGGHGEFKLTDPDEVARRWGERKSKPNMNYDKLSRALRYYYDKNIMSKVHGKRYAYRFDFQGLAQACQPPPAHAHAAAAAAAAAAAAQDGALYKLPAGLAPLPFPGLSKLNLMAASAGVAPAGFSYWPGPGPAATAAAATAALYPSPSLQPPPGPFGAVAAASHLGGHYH
# Summary of the method: (§1)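 In yeast, human transcription factors were expressed with a GST fusion, then pulled down on glutathione beads and given DNA barcodes. Pooled with a tag-only sample, they were exposed to 200 nmole of a 16-mer random double-stranded DNA library (Tris/NaCl/DTT/glycerol buffer, room temperature, 30 min), washed, crosslinked with 0.1% formaldehyde, proximity-ligated using BsaI/T4 ligase for 1 h at 37 °C, PCR-amplified and read on an Illumina NextSeq500. Each hexamer's frequency of reads for a factor, divided by the matching frequency for the tag-only sample, gives the binding signal.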
# ETV5 = ETV5 (Homo sapiens, UniProt P41161 1-510); details: protein: recombinant; tags: N-terminal GST; dsDNA, one strand shown
# Summary of the method: as §1
# HSF1 = HSF1 (Homo sapiens, UniProt Q00613 1-529); details: protein: recombinant; tags: N-terminal GST; chain copies: 3; dsDNA, one strand shown
# Summary of the method: as §1
# SPIC = biological target: T2, SPIC (Homo sapiens, UniProt Q8N5J4 1-248); details: protein: recombinant; tags: N-terminal GST; dsDNA, one strand shown
# T2 sequence: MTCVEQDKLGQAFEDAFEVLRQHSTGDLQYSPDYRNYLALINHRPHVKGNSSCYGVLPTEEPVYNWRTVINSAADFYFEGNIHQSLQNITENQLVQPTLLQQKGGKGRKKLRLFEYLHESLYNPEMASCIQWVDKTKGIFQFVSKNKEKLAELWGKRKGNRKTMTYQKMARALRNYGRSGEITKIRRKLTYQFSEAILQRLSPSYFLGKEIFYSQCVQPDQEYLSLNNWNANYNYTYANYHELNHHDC
# Summary of the method: as §1
# ELF4 = ELF4 (Homo sapiens, UniProt Q99607 1-663); details: protein: recombinant; tags: N-terminal GST; dsDNA, one strand shown
# Summary of the method: as §1
# ELK4 = biological target: T3, ELK4 (Homo sapiens, UniProt P28324-2 1-405); details: protein: recombinant; tags: N-terminal GST; dsDNA, one strand shown
# T3 sequence: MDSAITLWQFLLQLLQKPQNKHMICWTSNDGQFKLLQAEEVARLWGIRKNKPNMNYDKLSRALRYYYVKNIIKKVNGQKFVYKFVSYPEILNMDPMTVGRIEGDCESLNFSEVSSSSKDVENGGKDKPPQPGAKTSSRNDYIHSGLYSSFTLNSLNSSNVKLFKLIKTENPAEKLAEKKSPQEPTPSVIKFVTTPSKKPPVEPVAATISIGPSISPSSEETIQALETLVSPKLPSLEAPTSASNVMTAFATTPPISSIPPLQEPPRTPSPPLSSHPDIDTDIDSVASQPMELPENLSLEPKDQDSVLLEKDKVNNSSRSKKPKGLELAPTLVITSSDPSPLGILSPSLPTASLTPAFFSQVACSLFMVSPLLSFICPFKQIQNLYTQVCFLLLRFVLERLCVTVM
# Summary of the method: as §1
# ETV2 = biological target: T4, ETV2 (Homo sapiens, UniProt O00321 1-342); details: protein: recombinant; tags: N-terminal GST; dsDNA, one strand shown
# T4 sequence: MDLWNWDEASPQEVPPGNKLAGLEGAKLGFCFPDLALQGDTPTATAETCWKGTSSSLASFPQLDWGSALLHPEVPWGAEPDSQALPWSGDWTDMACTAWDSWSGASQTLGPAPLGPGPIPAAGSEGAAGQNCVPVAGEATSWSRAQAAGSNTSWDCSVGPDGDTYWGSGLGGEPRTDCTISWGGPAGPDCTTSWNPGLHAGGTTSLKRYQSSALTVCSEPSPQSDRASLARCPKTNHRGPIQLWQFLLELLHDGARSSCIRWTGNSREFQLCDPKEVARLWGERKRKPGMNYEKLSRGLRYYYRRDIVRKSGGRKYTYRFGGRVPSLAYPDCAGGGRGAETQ
# Summary of the method: as §1
# ELF3 = biological target: T5, ELF3 (Homo sapiens, UniProt P78545 1-371); details: protein: recombinant; tags: N-terminal GST; dsDNA, one strand shown
# T5 sequence: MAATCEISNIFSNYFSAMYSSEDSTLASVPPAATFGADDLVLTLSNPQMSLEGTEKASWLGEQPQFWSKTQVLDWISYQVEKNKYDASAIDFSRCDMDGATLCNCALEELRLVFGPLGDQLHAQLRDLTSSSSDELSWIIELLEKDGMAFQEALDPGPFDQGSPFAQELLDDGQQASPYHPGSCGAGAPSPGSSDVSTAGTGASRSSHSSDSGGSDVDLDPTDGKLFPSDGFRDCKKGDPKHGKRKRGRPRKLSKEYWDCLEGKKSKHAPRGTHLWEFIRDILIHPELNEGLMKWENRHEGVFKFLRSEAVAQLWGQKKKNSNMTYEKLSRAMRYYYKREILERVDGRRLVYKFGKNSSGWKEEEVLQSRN
# Summary of the method: as §1
# CRX = CRX (Homo sapiens, UniProt O43186 1-299); details: protein: recombinant; tags: N-terminal GST; dsDNA, one strand shown
# Summary of the method: as §1
# ETV1 = ETV1 (Homo sapiens, UniProt P50549 1-477); details: protein: recombinant; tags: N-terminal GST; dsDNA, one strand shown
# Summary of the method: as §1
# ERF = biological target: T6, ERF (Homo sapiens, UniProt P50548 1-548); details: protein: recombinant; tags: N-terminal GST; dsDNA, one strand shown
# T6 sequence: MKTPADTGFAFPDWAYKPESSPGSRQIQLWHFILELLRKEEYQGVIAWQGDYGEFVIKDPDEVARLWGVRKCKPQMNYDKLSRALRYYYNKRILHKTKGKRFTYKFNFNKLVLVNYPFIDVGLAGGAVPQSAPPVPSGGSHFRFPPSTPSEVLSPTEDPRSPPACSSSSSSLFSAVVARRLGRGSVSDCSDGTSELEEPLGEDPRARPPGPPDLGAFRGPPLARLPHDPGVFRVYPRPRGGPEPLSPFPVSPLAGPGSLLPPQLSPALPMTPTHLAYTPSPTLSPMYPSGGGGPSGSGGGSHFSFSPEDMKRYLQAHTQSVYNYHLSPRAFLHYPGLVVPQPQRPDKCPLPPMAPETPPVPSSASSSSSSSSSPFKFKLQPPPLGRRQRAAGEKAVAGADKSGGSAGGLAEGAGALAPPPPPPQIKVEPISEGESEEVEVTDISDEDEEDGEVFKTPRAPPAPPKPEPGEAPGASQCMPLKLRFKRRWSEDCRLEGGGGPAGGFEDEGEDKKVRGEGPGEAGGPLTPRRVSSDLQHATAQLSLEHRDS
# Summary of the method: as §1
# ETV3L = biological target: T7, ETV3L (Homo sapiens, UniProt Q6ZN32 1-361); details: protein: recombinant; tags: N-terminal GST; dsDNA, one strand shown
# T7 sequence: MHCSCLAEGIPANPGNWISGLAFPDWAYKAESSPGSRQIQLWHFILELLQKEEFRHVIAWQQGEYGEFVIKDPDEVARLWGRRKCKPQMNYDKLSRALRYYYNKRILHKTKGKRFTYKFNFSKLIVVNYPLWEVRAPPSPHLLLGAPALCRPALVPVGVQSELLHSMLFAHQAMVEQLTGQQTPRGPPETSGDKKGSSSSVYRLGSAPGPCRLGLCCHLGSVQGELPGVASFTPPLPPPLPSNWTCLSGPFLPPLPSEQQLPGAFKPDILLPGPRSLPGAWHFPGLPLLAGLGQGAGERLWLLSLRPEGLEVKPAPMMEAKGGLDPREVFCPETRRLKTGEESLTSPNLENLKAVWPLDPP
# Summary of the method: as §1
# ETS2 = biological target: T8, ETS2 (Homo sapiens, UniProt P15036 1-469); details: protein: recombinant; tags: N-terminal GST; dsDNA, one strand shown
# T8 sequence: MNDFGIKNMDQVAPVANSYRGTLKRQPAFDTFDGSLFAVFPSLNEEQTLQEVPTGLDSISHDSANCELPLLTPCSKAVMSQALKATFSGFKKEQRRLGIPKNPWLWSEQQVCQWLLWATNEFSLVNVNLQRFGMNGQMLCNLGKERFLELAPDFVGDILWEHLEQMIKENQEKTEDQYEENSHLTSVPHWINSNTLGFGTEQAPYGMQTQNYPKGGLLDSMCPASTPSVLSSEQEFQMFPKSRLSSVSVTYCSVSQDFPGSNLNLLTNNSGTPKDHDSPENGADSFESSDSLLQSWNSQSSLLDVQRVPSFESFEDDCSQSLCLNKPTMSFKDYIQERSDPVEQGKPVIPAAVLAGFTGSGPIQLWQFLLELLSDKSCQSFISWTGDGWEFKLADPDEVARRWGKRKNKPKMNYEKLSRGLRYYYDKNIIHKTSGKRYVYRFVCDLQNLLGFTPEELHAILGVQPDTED
# Summary of the method: as §1
# SPDEF = biological target: T9, SPDEF (Homo sapiens, UniProt O95238 1-335); details: protein: recombinant; tags: N-terminal GST; dsDNA, one strand shown
# T9 sequence: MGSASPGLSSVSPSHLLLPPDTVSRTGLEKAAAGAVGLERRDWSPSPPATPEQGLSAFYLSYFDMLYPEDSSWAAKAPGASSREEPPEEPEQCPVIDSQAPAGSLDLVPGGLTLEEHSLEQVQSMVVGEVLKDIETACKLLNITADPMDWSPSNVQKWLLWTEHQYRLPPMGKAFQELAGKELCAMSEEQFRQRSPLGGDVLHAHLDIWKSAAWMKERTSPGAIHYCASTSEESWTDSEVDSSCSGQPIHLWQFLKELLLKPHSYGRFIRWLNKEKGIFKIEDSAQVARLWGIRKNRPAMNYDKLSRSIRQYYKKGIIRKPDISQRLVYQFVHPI
# Summary of the method: as §1
# ETV7 = biological target: T10, ETV7 (Homo sapiens, UniProt Q9Y603 1-341); details: protein: recombinant; tags: N-terminal GST; dsDNA, one strand shown
# T10 sequence: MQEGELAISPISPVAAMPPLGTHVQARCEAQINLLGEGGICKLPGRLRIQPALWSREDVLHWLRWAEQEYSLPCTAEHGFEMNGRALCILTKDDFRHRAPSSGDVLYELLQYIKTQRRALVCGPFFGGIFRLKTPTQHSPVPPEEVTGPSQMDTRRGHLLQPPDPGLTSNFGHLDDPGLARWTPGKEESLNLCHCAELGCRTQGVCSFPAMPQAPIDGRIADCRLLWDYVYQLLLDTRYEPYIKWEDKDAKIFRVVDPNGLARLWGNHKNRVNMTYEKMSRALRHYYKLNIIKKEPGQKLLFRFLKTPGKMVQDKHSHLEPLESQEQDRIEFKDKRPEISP
# Summary of the method: as §1
# ELF5 = biological target: T11, ELF5 (Homo sapiens, UniProt Q9UKW6-2 1-255); details: protein: recombinant; tags: N-terminal GST; dsDNA, one strand shown
# T11 sequence: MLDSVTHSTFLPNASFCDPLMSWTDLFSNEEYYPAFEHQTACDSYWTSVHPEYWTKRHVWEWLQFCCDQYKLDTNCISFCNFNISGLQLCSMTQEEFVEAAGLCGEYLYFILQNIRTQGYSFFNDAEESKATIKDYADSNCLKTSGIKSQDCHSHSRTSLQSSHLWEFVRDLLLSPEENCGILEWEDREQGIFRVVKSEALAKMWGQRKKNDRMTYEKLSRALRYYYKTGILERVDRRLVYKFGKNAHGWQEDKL
# Summary of the method: as §1
# ETV3 = biological target: T12, ETV3 (Homo sapiens, UniProt P41162-2 1-143); details: protein: recombinant; tags: N-terminal GST; dsDNA, one strand shown
# T12 sequence: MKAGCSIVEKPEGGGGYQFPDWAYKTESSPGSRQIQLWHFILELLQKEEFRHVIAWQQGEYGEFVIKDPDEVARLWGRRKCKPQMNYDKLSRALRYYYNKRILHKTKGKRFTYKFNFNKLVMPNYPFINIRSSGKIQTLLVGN
# Summary of the method: as §1
# ETV6 = ETV6 (Homo sapiens, UniProt P41212 1-452); details: protein: recombinant; tags: N-terminal GST; dsDNA, one strand shown
# Summary of the method: as §1
# ELF4, sequence (Q99607 whole entry): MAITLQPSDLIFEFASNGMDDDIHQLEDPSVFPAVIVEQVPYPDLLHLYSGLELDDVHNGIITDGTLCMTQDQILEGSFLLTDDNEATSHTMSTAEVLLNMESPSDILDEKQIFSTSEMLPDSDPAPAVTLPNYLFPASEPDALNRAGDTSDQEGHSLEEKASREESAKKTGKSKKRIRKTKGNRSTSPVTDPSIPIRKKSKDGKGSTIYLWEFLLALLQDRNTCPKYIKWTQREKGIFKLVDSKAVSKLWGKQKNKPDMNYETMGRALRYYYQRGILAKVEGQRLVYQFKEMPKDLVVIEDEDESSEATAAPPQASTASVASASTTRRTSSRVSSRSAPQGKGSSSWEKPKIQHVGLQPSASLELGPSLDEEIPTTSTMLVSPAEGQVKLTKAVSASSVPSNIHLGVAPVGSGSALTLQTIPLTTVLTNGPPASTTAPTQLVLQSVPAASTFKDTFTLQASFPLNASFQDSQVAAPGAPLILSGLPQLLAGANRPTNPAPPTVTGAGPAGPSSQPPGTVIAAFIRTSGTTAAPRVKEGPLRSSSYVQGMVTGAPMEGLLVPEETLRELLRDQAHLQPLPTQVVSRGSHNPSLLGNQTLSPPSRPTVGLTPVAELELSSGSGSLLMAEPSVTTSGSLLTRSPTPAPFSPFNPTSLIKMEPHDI
# HSF1, sequence (Q00613 whole entry): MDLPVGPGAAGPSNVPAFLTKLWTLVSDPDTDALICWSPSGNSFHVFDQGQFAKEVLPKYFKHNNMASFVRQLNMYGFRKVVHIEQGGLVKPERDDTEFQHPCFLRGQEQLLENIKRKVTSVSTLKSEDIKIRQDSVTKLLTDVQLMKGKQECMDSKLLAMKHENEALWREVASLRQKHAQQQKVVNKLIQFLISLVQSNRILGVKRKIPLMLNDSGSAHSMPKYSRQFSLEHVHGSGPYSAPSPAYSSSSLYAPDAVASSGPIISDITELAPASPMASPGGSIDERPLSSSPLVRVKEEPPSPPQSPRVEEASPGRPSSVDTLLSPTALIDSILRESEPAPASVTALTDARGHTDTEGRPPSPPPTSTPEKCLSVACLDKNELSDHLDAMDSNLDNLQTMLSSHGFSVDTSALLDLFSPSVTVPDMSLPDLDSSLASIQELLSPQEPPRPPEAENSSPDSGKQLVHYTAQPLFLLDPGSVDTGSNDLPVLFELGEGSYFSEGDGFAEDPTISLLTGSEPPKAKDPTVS
# ETV6, sequence (P41212 whole entry): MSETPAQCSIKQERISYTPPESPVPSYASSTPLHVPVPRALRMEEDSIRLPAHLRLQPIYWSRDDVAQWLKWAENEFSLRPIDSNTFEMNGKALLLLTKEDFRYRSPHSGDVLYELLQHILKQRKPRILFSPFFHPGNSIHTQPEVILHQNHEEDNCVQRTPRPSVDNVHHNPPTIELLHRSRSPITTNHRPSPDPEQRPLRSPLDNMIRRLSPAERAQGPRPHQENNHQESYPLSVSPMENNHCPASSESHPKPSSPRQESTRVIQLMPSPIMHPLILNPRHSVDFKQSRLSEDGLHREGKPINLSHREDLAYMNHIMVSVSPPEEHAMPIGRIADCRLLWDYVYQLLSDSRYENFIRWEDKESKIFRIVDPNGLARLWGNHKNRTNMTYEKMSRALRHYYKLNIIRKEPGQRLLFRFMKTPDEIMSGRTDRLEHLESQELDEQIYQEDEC
# ETV5, sequence (P41161 whole entry): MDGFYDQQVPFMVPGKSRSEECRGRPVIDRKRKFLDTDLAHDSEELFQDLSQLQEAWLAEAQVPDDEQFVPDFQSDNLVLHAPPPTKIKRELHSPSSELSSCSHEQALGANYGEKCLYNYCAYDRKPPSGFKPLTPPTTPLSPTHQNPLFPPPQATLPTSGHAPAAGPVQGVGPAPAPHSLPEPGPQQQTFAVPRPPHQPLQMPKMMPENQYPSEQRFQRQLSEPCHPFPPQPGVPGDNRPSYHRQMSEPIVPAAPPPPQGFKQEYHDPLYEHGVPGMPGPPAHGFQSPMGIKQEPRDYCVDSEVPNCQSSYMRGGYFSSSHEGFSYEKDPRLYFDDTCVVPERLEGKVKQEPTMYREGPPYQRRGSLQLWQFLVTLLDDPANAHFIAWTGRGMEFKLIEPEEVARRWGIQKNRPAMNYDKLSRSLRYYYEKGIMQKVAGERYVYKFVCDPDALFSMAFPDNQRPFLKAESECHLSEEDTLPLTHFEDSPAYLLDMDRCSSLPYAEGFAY
# CRX, sequence (O43186 whole entry): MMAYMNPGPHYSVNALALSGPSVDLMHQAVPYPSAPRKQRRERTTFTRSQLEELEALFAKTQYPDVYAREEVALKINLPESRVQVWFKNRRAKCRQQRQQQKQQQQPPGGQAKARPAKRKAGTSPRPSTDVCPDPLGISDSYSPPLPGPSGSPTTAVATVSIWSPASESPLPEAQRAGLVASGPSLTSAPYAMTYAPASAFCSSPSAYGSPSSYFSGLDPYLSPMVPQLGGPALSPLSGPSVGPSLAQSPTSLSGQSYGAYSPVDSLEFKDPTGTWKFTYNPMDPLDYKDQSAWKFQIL
# ETV1, sequence (P50549 whole entry): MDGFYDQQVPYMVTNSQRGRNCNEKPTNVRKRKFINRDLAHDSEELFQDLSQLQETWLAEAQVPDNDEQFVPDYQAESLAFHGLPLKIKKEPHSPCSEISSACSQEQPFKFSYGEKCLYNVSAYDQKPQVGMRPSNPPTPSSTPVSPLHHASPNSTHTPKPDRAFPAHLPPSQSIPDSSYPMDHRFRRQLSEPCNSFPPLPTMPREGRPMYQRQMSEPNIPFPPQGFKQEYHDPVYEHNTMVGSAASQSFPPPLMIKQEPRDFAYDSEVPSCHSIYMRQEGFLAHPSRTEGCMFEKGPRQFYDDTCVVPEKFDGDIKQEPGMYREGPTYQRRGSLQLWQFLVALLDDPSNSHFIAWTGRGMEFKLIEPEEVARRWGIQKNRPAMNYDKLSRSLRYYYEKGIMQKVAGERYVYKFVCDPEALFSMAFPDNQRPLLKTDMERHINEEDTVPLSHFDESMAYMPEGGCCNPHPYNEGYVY
sequence,measurement,setting,value
GATTCC,binding signal,FEV,"1.09 fold enrichment (6-mer frequency, TF over GST control)"
same,binding signal,ETV5,"1.21 fold enrichment (6-mer frequency, TF over GST control)"
same,binding signal,HSF1,"1.34 fold enrichment (6-mer frequency, TF over GST control)"
same,binding signal,SPIC,"1.18 fold enrichment (6-mer frequency, TF over GST control)"
same,binding signal,ELF4,"1.19 fold enrichment (6-mer frequency, TF over GST control)"
same,binding signal,ELK4,"1.13 fold enrichment (6-mer frequency, TF over GST control)"
same,binding signal,ETV2,"1.13 fold enrichment (6-mer frequency, TF over GST control)"
same,binding signal,ELF3,"1.09 fold enrichment (6-mer frequency, TF over GST control)"
same,binding signal,CRX,"1.15 fold enrichment (6-mer frequency, TF over GST control)"
same,binding signal,ETV1,"1.21 fold enrichment (6-mer frequency, TF over GST control)"
same,binding signal,ERF,"1.15 fold enrichment (6-mer frequency, TF over GST control)"
same,binding signal,ETV3L,"1.22 fold enrichment (6-mer frequency, TF over GST control)"
same,binding signal,ETS2,"1.14 fold enrichment (6-mer frequency, TF over GST control)"
same,binding signal,SPDEF,"1.29 fold enrichment (6-mer frequency, TF over GST control)"
same,binding signal,ETV7,"1.11 fold enrichment (6-mer frequency, TF over GST control)"
same,binding signal,ELF5,"1.21 fold enrichment (6-mer frequency, TF over GST control)"
same,binding signal,ETV3,"1.24 fold enrichment (6-mer frequency, TF over GST control)"
same,binding signal,ETV6,"1.14 fold enrichment (6-mer frequency, TF over GST control)"
